Measured values taken from PubChem BioAssay AID1159580 (chemical genetic matrix, 2015).
Where “and” joins values, the source holds several entries; their conditions need not be identical. Identical values can stand only once. Screen size: about 5,500 compounds; about 2,000 (36%) were called active. Roughly 18% stayed inconclusive and do not appear here. Cut-off read from the data, not from the text of the source: active = normalized growth mostly below about 0.91 (no sharp cut-off); inconclusive = no clear call, values can overlap the other calls; inactive = mostly above about 0.92. Some of the results follow.

Assay: chemical genetic growth profiling, strain panel (AID 1159580);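 note: tested at 20 µM; growth read once vehicle control cultures reached saturation at 30 °C; 1 = growth at the plate median or of vehicle wells; lower values mean less growth of the strain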
Settings: S. cerevisiae deletion strains, growth OD

Measured: normalized growth

CC(CN(C)C)CN1c2ccccc2Sc2ccccc21 (configuration not stated)
inactive: locus YAL013W, strain DEP1, stronger effect = lower value 0.993 | locus YAL021C, strain ccr4, stronger effect = lower value 0.99 | locus YAL026C, strain drs2, stronger effect = lower value 0.951 | locus YAL030W, strain snc1, stronger effect = lower value 1.02 | locus YBL061C, strain skt5, stronger effect = lower value 1.02 | locus YBR009C, strain hhf1, stronger effect = lower value 1.02 | locus YBR023C, strain chs3, stronger effect = lower value 1.02 | locus YBR171W, strain sec66, stronger effect = lower value 1.04 | locus YBR229C, strain ROT2, stronger effect = lower value 0.992 | locus YBR231C, strain swc5, stronger effect = lower value 1.03 | locus YBR279W, strain paf1, stronger effect = lower value 1.02 | locus YCL011C, strain gbp2, stronger effect = lower value 1.02 | locus YCL016C, strain dcc1, stronger effect = lower value 1.01 | locus YCL029C, strain bik1, stronger effect = lower value 0.989 | locus YCL061C, strain MRC1, stronger effect = lower value 1.02 | locus YCL069W, strain vba3, stronger effect = lower value 1.02 | locus YCR088W, strain abp1, stronger effect = lower value 1.02 | locus YDL005C, strain med2, stronger effect = lower value 1.02 | locus YDL035C, strain GPR1, stronger effect = lower value 0.985 | locus YDL040C, strain nat1, stronger effect = lower value 1.01 | locus YDL074C, strain BRE1, stronger effect = lower value 0.933 | locus YDL101C, strain DUN1, stronger effect = lower value 0.985 | locus YDL134C, strain PPH21, stronger effect = lower value 0.979 | locus YDL185W, strain tfp1, stronger effect = lower value 0.974 | locus YDL192W, strain arf1, stronger effect = lower value 0.998 | locus YDR001C, strain nth1, stronger effect = lower value 1.01 | locus YDR069C, strain doa4, stronger effect = lower value 1.01 | locus YDR101C, strain arx1, stronger effect = lower value 0.988 | locus YDR150W, strain NUM1, stronger effect = lower value 1.01 | locus YDR159W, strain sac3, stronger effect = lower value 1.03 | locus YDR162C, strain NBP2, stronger effect = lower value 0.991 | locus YDR195W, strain ref2 1.13 | locus YDR297W, strain sur2, stronger effect = lower value 1.01 | locus YDR318W, strain mcm21, stronger effect = lower value 0.974 | locus YDR334W, strain swr1, stronger effect = lower value 1.02 | locus YDR335W, strain msn5, stronger effect = lower value 1.02 | locus YDR388W, stronger effect = lower value 0.966 | locus YDR392W, strain spt3, stronger effect = lower value 1.07 | locus YDR502C, strain sam2, stronger effect = lower value 0.99 | locus YEL003W, strain gim4, stronger effect = lower value 0.988 | locus YEL037C, strain rad23, stronger effect = lower value 1.01 | locus YEL061C, strain CIN8 (second series), stronger effect = lower value 1.02 | locus YEL061C, strain CIN8, stronger effect = lower value 0.994 | locus YER015W, strain faa2, stronger effect = lower value 1.03 | locus YER016W, strain bim1, stronger effect = lower value 1.02 | locus YER110C, stronger effect = lower value 0.999 | locus YER111C, strain swi4, stronger effect = lower value 1.03 | locus YER155C, strain BEM2 (second series), stronger effect = lower value 1.04 | locus YER155C, strain BEM2, stronger effect = lower value 0.99 | locus YER167W, strain BCK2, stronger effect = lower value 0.997 | locus YFR010W, strain ubp6, stronger effect = lower value 0.985 | locus YGL078C, strain dbp3, stronger effect = lower value 0.986 | locus YGL086W, strain mad1, stronger effect = lower value 0.991 | locus YGL167C, strain pmr1, stronger effect = lower value 1.03 | locus YGL173C, strain kem1, stronger effect = lower value 1.03 | locus YGL227W, strain vid30, stronger effect = lower value 1.02 | locus YGL240W, strain doc1, stronger effect = lower value 1.03 | locus YGL248W, strain PDE1, stronger effect = lower value 0.995 | locus YGL253W, strain hxk2, stronger effect = lower value 1.02 | locus YGR078C, strain PAC10, stronger effect = lower value 0.958 | locus YGR135W, strain pre9, stronger effect = lower value 0.944 | locus YGR229C, strain SMI1, stronger effect = lower value 0.911 | locus YGR252W, strain gcn5, stronger effect = lower value 0.917 | locus YHR013C, strain ard1, stronger effect = lower value 1.04 | locus YHR027C, strain rpn1, stronger effect = lower value 1.05 | locus YHR030C, strain SLT2, stronger effect = lower value 0.983 and 1 | locus YHR079C, strain IRE1 (second series), stronger effect = lower value 0.985 | locus YHR079C, strain IRE1, stronger effect = lower value 0.993 | locus YHR094C, strain hxt1, stronger effect = lower value 0.993 | locus YHR129C, strain ARP1, stronger effect = lower value 0.989 | locus YHR142W, strain chs7, stronger effect = lower value 1.01 | locus YHR200W, strain rpn10, stronger effect = lower value 0.988 | locus YIL066C, strain RNR3, stronger effect = lower value 0.972 | locus YIL073C, strain SPO22, stronger effect = lower value 0.991 | locus YIL125W, strain kgd1, stronger effect = lower value 0.996 | locus YIR030C, strain dcg1, stronger effect = lower value 0.989 | locus YJL092W, strain hpr5, stronger effect = lower value 1.01 | locus YJL095W, strain BCK1 (second series), stronger effect = lower value 1.01 | locus YJL095W, strain BCK1, stronger effect = lower value 0.861 and 1 | locus YJL115W, strain asf1, stronger effect = lower value 1.01 | locus YJL129C, strain trk1, stronger effect = lower value 1.11 | locus YJL134W, strain LCB3, stronger effect = lower value 0.992 | locus YJL154C, strain vps35, stronger effect = lower value 1.02 | locus YJL164C, strain tpk1, stronger effect = lower value 1.02 | locus YJL166W, strain qcr8, stronger effect = lower value 1.02 | locus YJL168C, strain set2, stronger effect = lower value 0.993 | locus YJL187C, strain SWE1 (second series), stronger effect = lower value 0.957 | locus YJL187C, strain SWE1, stronger effect = lower value 1.01 | locus YJR043C, strain POL32, stronger effect = lower value 1.02 | locus YJR066W, strain TOR1, stronger effect = lower value 0.937
active: locus YBR021W, strain FUR4, stronger effect = lower value 0.818 | locus YDR137W, strain rgp1, stronger effect = lower value 1.22 [resistant]
